Experimental findings from PubChem BioAssay (NCI) are described below.

The nature of test [1]: NCI Yeast Anticancer Drug Screen. Data for the rad50 strain (AID 155).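 Further: 0% = growth of vehicle-only cultures of the same strain.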 The following applies: S. cerevisiae rad50 strain growth inhibition, hits give high values. In short, it runs like this: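 Inhibition values express reduced yeast growth in compound-treated cultures relative to vehicle-treated controls.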
Test [2] is described as follows: NCI Yeast Anticancer Drug Screen. Data for the mec2-1 strain (AID 157). The following applies: S. cerevisiae mec2-1 strain, hits give high values. In short, it runs like this:
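Strain: mec2-1 (DNA repair/cell cycle alteration). Compound exposure, then growth measured; inhibition expressed relative to vehicle.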

Test [3] can be described thus: NCI Yeast Anticancer Drug Screen. Data for the sgs1 mgt1 strain (AID 161).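 Further: 0% = growth of cultures given vehicle only.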 The following applies: S. cerevisiae sgs1 mgt1 strain, hits give high values. The essentials:
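Mutant yeast exposed to compound; growth scored against vehicle-only wells.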

Test [4] is described as follows: NCI Yeast Anticancer Drug Screen. Data for the cln2 rad14 strain (AID 165).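 Further: 0% = growth equal to vehicle treated cultures.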 The following applies: S. cerevisiae cln2 rad14 strain, hits give high values. In short, it runs like this:
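Compounds are applied to the cln2 rad14 yeast strain, and growth is then compared with that of vehicle-treated cultures to give inhibition.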

The nature of test [5]: NCI Yeast Anticancer Drug Screen. Data for the bub3 strain (AID 167). The following applies: S. cerevisiae bub3 mutant strain, hits give high values. In short, it runs like this: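 Steps: expose the mutant yeast strain to compound; grow alongside vehicle-treated cultures; measure growth; express inhibition against the vehicle cultures.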
Test [6] is described as follows: NCI Yeast Anticancer Drug Screen. Data for the mlh1 rad18 strain (AID 175). The following applies: S. cerevisiae mlh1 rad18 strain growth inhibition, hits give high values. The essentials: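 Read-out is yeast growth inhibition, calculated against vehicle-only controls. The compound was applied to a strain engineered with DNA damage repair alterations.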
Setting [7] is: at 5.0 µM (retest, dose inferred, filed as 0.5).
Setting [8] is: at 50.0 µM (retest, dose inferred, filed as 5.0).

This is part of a sample that, as a whole, favours compounds with a hit. Of some 79,000 tested, about 15% had one in any assay. A number with no mark means an inactive call. Activity calls are given as the source filed them. No stated cut-off is given here; in the data, active means growth inhibition above about 70%; inactive means the rest.

Turning to `CCOc1ccc2c(c1)nc1ccccc1[n+]2CC`, the growth inhibition was 2% in test [1] (setting [7]); 22% in test [1] (setting [8]); 20.3% in test [1] (at 50.0 µM); 7% in test [2] (setting [7]); 33% in test [2] (setting [8]); 48.6% in test [2] (at 50.0 µM). For the same compound, the growth inhibition in test [3] (setting [7]) was 2%; in test [3] (setting [8]), 27%; in test [3] (at 50.0 µM) it was 41.4%; in test [4] (setting [7]), 2%; in test [4] (setting [8]) it was 9%; in test [4] (at 50.0 µM) it was 56.4%. In addition, the growth inhibition was 6% in test [5] (setting [7]); 36% in test [5] (setting [8]); 24.3% in test [5] (at 50.0 µM); -4% in test [6] (setting [7]); 20% in test [6] (setting [8]); 44.2% in test [6] (at 50.0 µM).
On to `CC(C)CCCC(C)[C@H]1CCC(C2C[C@@H](O)[C@@H]3CC(O)[C@@H](O)C[C@]3(CO)C2=O)[C@]1(C)CCO` (stereo not given in full), for which the growth inhibition is -14% in test [1] (setting [7]); 99% (active) in test [1] (setting [8]); 92.5% (active) in test [1] (at 50.0 µM); -13% in test [2] (setting [7]); 99% (active) in test [2] (setting [8]); 92.5% (active) in test [2] (at 50.0 µM). In addition, the growth inhibition in test [3] (setting [7]) is -6%; in test [3] (setting [8]), 99% (active); in test [3] (at 50.0 µM), 91.7% (active); in test [4] (setting [7]), 13%; in test [4] (setting [8]), 98% (active); in test [4] (at 50.0 µM) it was 90.2% (active). The growth inhibition in test [5] (setting [7]) was 4%; in test [5] (setting [8]) it was 98% (active); in test [5] (at 50.0 µM) it was 91.6% (active); in test [6] (setting [7]), -10%; in test [6] (setting [8]), 98% (active); in test [6] (at 50.0 µM), 92% (active).
As to `CCC1OC(OC)C=CC1=O` (stereo not given), the growth inhibition in test [1] (setting [7]) is -1%; in test [1] (setting [8]), -8%; in test [1] (at 50.0 µM), 90% (active); in test [2] (setting [7]), -10%; in test [2] (setting [8]), -25%; in test [2] (at 50.0 µM) it was 94% (active). Moreover, the growth inhibition in test [3] (setting [7]) is -14%; in test [3] (setting [8]) it was -19%; in test [3] (at 50.0 µM), 90.2% (active); in test [4] (setting [7]), 18%; in test [4] (setting [8]), 15%; in test [4] (at 50.0 µM) it was 90.5% (active). Also, the growth inhibition is -6% in test [5] (setting [7]); -15% in test [5] (setting [8]); 90.3% (active) in test [5] (at 50.0 µM); -16% in test [6] (setting [7]); -30% in test [6] (setting [8]); 91.8% (active) in test [6] (at 50.0 µM).
Take `CCCCCCN(CCCCCC)CC(O)c1cc(-c2ccccc2)nc2c(O)cccc12` (stereo not given): the growth inhibition was 4% in test [1] (setting [7]); 56% in test [1] (setting [8]); 23.7% in test [1] (at 50.0 µM); 7% in test [2] (setting [7]); 73% (active) in test [2] (setting [8]); 22.6% in test [2] (at 50.0 µM). Besides, the growth inhibition is -118% in test [3] (setting [7]); 95% (active) in test [3] (setting [8]); 93.8% (active) in test [3] (at 50.0 µM); 4% in test [4] (setting [7]); 42% in test [4] (setting [8]); 8.2% in test [4] (at 50.0 µM). The growth inhibition was 8% in test [5] (setting [7]); 92% (active) in test [5] (setting [8]); 40% in test [5] (at 50.0 µM); 30% in test [6] (setting [7]); 87% (active) in test [6] (setting [8]); 33.5% in test [6] (at 50.0 µM).
Regarding `Nc1nc2nn(-c3ccc(C(=O)O)cc3)nc2c(=O)[nH]1`, the growth inhibition in test [1] (setting [7]) is 2%; in test [1] (setting [8]) it was 9%; in test [1] (at 50.0 µM), 16.6%; in test [2] (setting [7]) it was 3%; in test [2] (setting [8]), 1%; in test [2] (at 50.0 µM), 30.8%. Moreover, the growth inhibition in test [3] (setting [7]) was -4%; in test [3] (setting [8]), 3%; in test [3] (at 50.0 µM), 9.3%; in test [4] (setting [7]), 4%; in test [4] (setting [8]), 1%; in test [4] (at 50.0 µM), -7.05%. The growth inhibition in test [5] (setting [7]) was -2%; in test [5] (setting [8]) it was -3%; in test [5] (at 50.0 µM) it was 39.8%; in test [6] (setting [7]), 3%; in test [6] (setting [8]) it was 9%; in test [6] (at 50.0 µM) it was 67.9%.
With `CC1OC2CC(=O)OC2C2=C1C(=O)c1c(O)cccc1C2=O` (stereo not given), the growth inhibition in test [1] (setting [7]) was 99% (active); in test [1] (setting [8]), 99% (active); in test [1] (at 50.0 µM), 91.8% (active); in test [2] (setting [7]), 100% (active); in test [2] (setting [8]), 99% (active); in test [2] (at 50.0 µM), 93% (active). The growth inhibition was 99% (active) in test [3] (setting [7]); 99% (active) in test [3] (setting [8]); 92.6% (active) in test [3] (at 50.0 µM); 99% (active) in test [4] (setting [7]); 99% (active) in test [4] (setting [8]); 91.4% (active) in test [4] (at 50.0 µM). Further, the growth inhibition in test [5] (setting [7]) is 99% (active); in test [5] (setting [8]), 99% (active); in test [5] (at 50.0 µM) it was 91.4% (active); in test [6] (setting [7]), 99% (active); in test [6] (setting [8]), 99% (active); in test [6] (at 50.0 µM), 91.7% (active).
In the case of `CN(C)C(=O)c1ccc(SC(=S)NCc2ccccc2)cc1`, the growth inhibition was 11% in test [1] (setting [7]); 99% (active) in test [1] (setting [8]); 98.5% (active) in test [1] (at 50.0 µM); 0% in test [2] (setting [7]); 100% (active) in test [2] (setting [8]); 97% (active) in test [2] (at 50.0 µM). For the same compound, the growth inhibition was 3% in test [3] (setting [7]); 98% (active) in test [3] (setting [8]); 97.8% (active) in test [3] (at 50.0 µM); 7% in test [4] (setting [7]); 99% (active) in test [4] (setting [8]); 96.2% (active) in test [4] (at 50.0 µM). Moreover, the growth inhibition in test [5] (setting [7]) was -11%; in test [5] (setting [8]), 99% (active); in test [5] (at 50.0 µM), 81% (active); in test [6] (setting [7]), 24%; in test [6] (setting [8]), 42%; in test [6] (at 50.0 µM), 98.8% (active).
As to `NC(=O)c1nnn(Cc2cc(Cl)c(C(=O)c3ccc(Cl)cc3)c(Cl)c2)c1N`, the growth inhibition in test [1] (setting [7]) was 2%; in test [1] (setting [8]), 98% (active); in test [1] (at 50.0 µM), 57.2%; in test [2] (setting [7]), 3%; in test [2] (setting [8]) it was 99% (active); in test [2] (at 50.0 µM) it was 98.9% (active). Moreover, the growth inhibition is 2% in test [3] (setting [7]); 99% (active) in test [3] (setting [8]); 50.3% in test [3] (at 50.0 µM); 1% in test [4] (setting [7]); 98% (active) in test [4] (setting [8]); 98.6% (active) in test [4] (at 50.0 µM). The growth inhibition was 5% in test [5] (setting [7]); 99% (active) in test [5] (setting [8]); 98.8% (active) in test [5] (at 50.0 µM); 13% in test [6] (setting [7]); 94% (active) in test [6] (setting [8]); 98.8% (active) in test [6] (at 50.0 µM).
For the compound `CC(C)Cc1ncc(CC(C)C)n(O)c1=O`, the growth inhibition was 34% in test [1] (setting [7]); 97% (active) in test [1] (setting [8]); 89.2% (active) in test [1] (at 50.0 µM); 26% in test [2] (setting [7]); 98% (active) in test [2] (setting [8]); 87.8% (active) in test [2] (at 50.0 µM). Also, the growth inhibition in test [3] (setting [7]) was 41%; in test [3] (setting [8]), 97% (active); in test [3] (at 50.0 µM) it was 91% (active); in test [4] (setting [7]), -6%; in test [4] (setting [8]), 97% (active); in test [4] (at 50.0 µM), 81.3% (active). Moreover, the growth inhibition in test [5] (setting [7]) was 10%; in test [5] (setting [8]) it was 99% (active); in test [5] (at 50.0 µM) it was 89.5% (active); in test [6] (setting [7]) it was 61%; in test [6] (setting [8]), 98% (active); in test [6] (at 50.0 µM) it was 89.9% (active).
For the compound `CN(C)c1ccc(/C=C(\C#N)c2c(F)cccc2F)cc1`, the growth inhibition in test [1] (setting [7]) was 4%; in test [1] (setting [8]), -2%; in test [1] (at 50.0 µM), 6.05%; in test [2] (setting [7]), 3%; in test [2] (setting [8]) it was 2%; in test [2] (at 50.0 µM), -10.8%. In addition, the growth inhibition in test [3] (setting [7]) was 4%; in test [3] (setting [8]), 1%; in test [3] (at 50.0 µM), 17.9%; in test [4] (setting [7]), 3%; in test [4] (setting [8]) it was -3%; in test [4] (at 50.0 µM) it was 41.8%. For the same compound, the growth inhibition is 3% in test [5] (setting [7]); -2% in test [5] (setting [8]); 13.3% in test [5] (at 50.0 µM); 1% in test [6] (setting [7]); -1% in test [6] (setting [8]); 0.45% in test [6] (at 50.0 µM).
